Shown are actives, neighbours in structure and some others; about 5.7% of the full set was active somewhere.
Nrf2 inh: blocks Nrf2 signaling. AID 504444. A549 ARE-Fluc reporter, luciferase luminescence, 18-24 h. Potency, µM (titrated, usually from 46 µM), without a hit: at the top dose activity change, negative = inhibition, hits mostly inhibitors. 360,000 tested, 2.1% active; further: potency means the concentration at half of the fitted maximal effect; nearly all actives have a fitted effect of over 60% in size
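Reporter: ARE-Fluc in A549. Exposure: 18-24 h, 37 °C, 5% CO2, 5% FBS OPTI-MEM. Readouts: fluorescent cytotoxicity (CellTiter-Fluor), then luminescent Nrf2 signal after BugLite.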
Giardia kill: Giardia lamblia killing. Giardia lamblia trophozoite viability. activity change, % at 7.66 µM, hits read low. 340,000 tested, 0.15% active. AID 540267; in the data active means activity change below about -80%; inconclusive means between about -30% and that limit;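 further: parasites exposed to compound for two days anaerobically before the ATP read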
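Anaerobic 48 hrs incubation at 37 deg C of 100 trophozoites/well with test compounds; ATPLite 1-Step luminescence, 15-30 min RT, reports cellular ATP as viability.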
KB-3-1 tox: KB-3-1 parental cell cytotoxicity | KB-3-1 viability, CellTiter-Glo ATP luminescence, 72 h | Potency, µM (series often up to 46.1 µM), usual class: cytotoxic | 400,000 tested, 1.4% active; further: potency means the concentration at half of the fitted maximal effect; nearly all actives have a fitted effect of over 60% in size
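Using CellTiter-Glo luminescence, growth of non-resistant KB-3-1 adenocarcinoma cells is assessed 72 h after pin-tool compound addition at 37 °C. Normalized responses across the concentration series yield fitted curves.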
A549 tox: counter-screen for Nrf2 inhibitors: cytotoxicity in A549 cells; A549 ARE-Fluc cells, CellTiter-Fluor viability, 18-24 h; Potency, µM (doses to about 46 µM), for inactives: top-dose activity change, negative = cytotoxicity, hits mostly inhibitors; 390,000 tested, 0.16% active; further: potency means the concentration at half of the fitted maximal effect
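A549 ARE-Fluc cells in 5% FBS OPTI-MEM, 5000 cells/well, rested 2 h then exposed to compounds in concentration-response for 18-24 h at 37 °C. Viability by CellTiter-Fluor fluorescence (Ex 405/Em 525) after 30 min; luciferase luminescence (BugLite, 15 min, RT) read afterwards.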
PI4K2A block: PI4K2A (human) kinase inhibition. Q9BTU6. purified PI4K2A, ADP-Glo luminescence, 1 h; hits give low values. activity change, negative = inhibition, % at 76.9 µM. 420,000 tested, 0.13% active; in the data active means activity change below about -50%; inconclusive means mostly about -30% to -49%;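 further: -100% = wells without enzyme as full effect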
Target sequence (Q9BTU6 whole entry, looked up): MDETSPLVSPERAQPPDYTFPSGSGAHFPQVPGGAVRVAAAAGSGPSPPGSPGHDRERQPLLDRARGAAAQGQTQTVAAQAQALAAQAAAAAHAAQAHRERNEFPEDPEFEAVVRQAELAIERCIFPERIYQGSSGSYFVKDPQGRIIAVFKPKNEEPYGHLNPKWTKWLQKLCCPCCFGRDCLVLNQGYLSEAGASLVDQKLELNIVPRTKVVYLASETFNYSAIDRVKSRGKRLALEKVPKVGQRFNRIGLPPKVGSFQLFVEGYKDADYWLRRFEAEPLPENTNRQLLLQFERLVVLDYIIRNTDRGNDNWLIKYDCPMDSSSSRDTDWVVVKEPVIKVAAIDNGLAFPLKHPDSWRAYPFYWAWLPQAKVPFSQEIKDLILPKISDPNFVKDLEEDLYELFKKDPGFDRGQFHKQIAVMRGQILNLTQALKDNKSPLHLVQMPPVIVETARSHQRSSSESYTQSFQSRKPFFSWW
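PI4K2A activity was measured by ADP-Glo luminescence: enzyme (4 ug/mL stock) and phosphatidylinositol (1.2 mM stock) in Tris pH 7.5/MgCl2/EGTA/Triton X-100 buffer were reacted with ATP (300 microM stock) for one hour at ambient temperature.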
KB-V1 cytotox: KB-V1 MDR subline cytotoxicity | 400,000 tested, 3.4% active | Potency, µM (top dose mostly 46.1 µM), usual class: cytotoxic | KB-V1 MDR cells viability, CellTiter-Glo, 72 h; further: potency means the concentration at half of the fitted maximal effect; nearly all actives have a fitted effect of over 60% in size
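Cytotoxicity via CellTiter-Glo luminescence after 72 h compound exposure at 37 degrees C. Cells: drug-selected KB-V1 line, DMEM phenol-red free plus 10% FBS. Compounds tested at multiple concentrations; normalized data fitted to concentration-effect curves.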
* = called active by the depositor; i = inactive; ? = inconclusive; . = no result given; [ ] = another dose, or the depositor's remark. Unless noted, the call rests on the fitted dose curve; in most records, active means well fitted curve in the direction sought with a large enough effect; inconclusive means small, poorly fitted or top-dose-only effect, or another doubt; inactive means no such curve, though single readings can be large; an effect the other way counts as inactive or inconclusive. Unless noted, on the % scale 0 is the no-effect control and ±100 the full control effect.

SMILES	Nrf2 inh	Giardia kill	KB-3-1 tox	A549 tox	PI4K2A block	KB-V1 cytotox
CCOC(=O)C(C)Oc1cccc2c(=O)n(CC(=O)Nc3ccc(OC)cc3)ccc12 (centres undefined)	.	.	i	.	-1	?
COc1ccc(NC(=O)C(C)Sc2cc(-c3ccccc3)nc(C)n2)cc1Cl (centres undefined)	21µM*	.	.	?	1	.
COc1ccc2nc(SCc3cccc(C)c3)nc(C)c2c1	23%	3	i	14%	3	16µM*
COc1ccc(C(C(=O)N(C)C2CCCC2)N(Cc2ccc(F)cc2)C(=O)c2cc(C)[nH]n2)cc1OC (centres undefined)	.	.	.	.	3	.
COc1ccc(C(=O)N(Cc2ccccc2)Cc2ccc(OC)c(COc3ccc(NC(C)=O)cc3)c2)cc1	?	-17	.	-3%	.	.
CCn1c2ccccc2c2cc(C=NNC(=O)c3cc(-c4ccc(OC)cc4)n[nH]3)ccc21	.	.	.	.	2	.
Cc1[nH]c2c(C)cccc2c1CCNS(=O)(=O)c1cccc([N+](=O)[O-])c1	-2%	-15	?	1%	0	23µM*
O=C(Nc1nc2ncccn2c1-c1ccccc1)c1ccc(F)cc1	.	.	.	.	1	.
O=C(NCc1ccco1)/C(=C/C=C\c1ccccc1)NC(=O)c1ccc(Br)o1	-19%	7	?	1%	-1	4.1µM*
Cc1ccsc1S(=O)(=O)n1c(CN2CCOCC2)nc2ccccc21	.	.	.	.	3	.
O=S(=O)(Nc1cccc2ncccc12)c1cccs1	21µM*	-11	?	?	-5	?
O=S(=O)(c1ccc2c(c1)OCO2)N1CCN(c2nc(-c3cccs3)nc3ccccc23)CC1	-18%	-18	.	9%	.	.
COc1ccc(/C=C2\CCc3ccccc3C2=O)cc1OC	?	-14	i	14%	-6	16µM*
N#C/C(=N\Nc1cccc(Cl)c1)C(=O)c1ccccc1	?	-10	16µM*	18µM*	3	?
CCCCC[C@@H](C)N1C[C@H](COCc2ccccc2)Oc2cc(N3CCC[C@@H]3COC)ccc2S1(=O)=O	.	.	i	.	4	i
COc1ccc(Br)cc1CSC(=N)N	-2%	-1	i	-19%	1	i
CCn1c(N2CCN(CC(=O)c3c(C)n(C)c4ccc(OC)cc34)CC2)nc2c1c(=O)[nH]c(=O)n2C	?	-1	21µM*	-6%	0	i
CN(CCOC(=O)c1cc2ccccc2o1)C1CN(Cc2cn(Cc3ccc([N+](=O)[O-])cc3)nn2)S(=O)(=O)C1 (centres undefined)	.	.	.	.	1	.
Cc1cc(C)c(NC(=O)Cn2c(=O)n(Cc3ccc(C(=O)NCc4ccco4)cc3)c(=O)c3sccc32)c(C)c1	?	.	.	-18%	?	.
CCCCCCNC(=O)CNC(=S)N(Cc1cccs1)C1CCCCC1	16µM*	-9	?	?	-1	i
O=C(Nc1cccc2ccccc12)c1ccc([N+](=O)[O-])o1	-4%	-98*	?	-25%	2	?
CC(O)CNCCCOc1ccc(Cl)cc1C(C)(C)C (centres undefined)	6%	9	?	9%	-6	21µM*
O=C(Nc1ccc(N2CCOCC2)c(S(=O)(=O)Nc2ccccc2Cl)c1)c1ccc(=O)[nH]n1	-20%	-3	?	0%	0	i
CCC(=O)c1ccc(OCC(=O)N2CCc3cc(OC)c(OC)cc3C2)cc1	-10%	1	i	0%	2	i
O=C(NCCc1c[nH]c2ccccc12)OCc1cn(-c2ccc(F)cc2)nn1	.	.	.	.	2	.
SMILES	Nrf2 inh	Giardia kill	KB-3-1 tox	A549 tox	PI4K2A block	KB-V1 cytotox
CCN(CC)C(=O)CC[C@@H]1CC[C@]2(CCCN(C(=O)c3cccnc3)C2)O1	.	.	.	.	6	.
CCOC(=O)[C@@]12CCCC3=C1N(CCC3)C(=O)[C@H]2CC(=O)N1CCCC1	.	.	.	.	5	.
CCOC(=O)C(CC)Sc1nnc2n1C(C)(C)Cc1ccccc1-2 (centres undefined)	-2%	3	i	11%	-2	16µM*
C=CCn1c(SCc2ccc(C(=O)Nc3ccccc3)cc2)nnc1-c1ccccc1	.	-5	i	0%	-3	2.6µM*
O=S1(=O)CC(N2CCCC2)CN1 (centres undefined)	.	.	.	.	-12	.
CCOc1cccc(C2C=C(c3ccc4c(c3)OCO4)NC(c3ccc(Br)cc3)N2)c1O (centres undefined)	6%	-14	?	0%	.	i
Cc1ccccc1NC(=O)CSc1nc2c(oc3ccccc32)c(=O)n1Cc1ccco1	2%	.	i	-4%	-1	i
COc1cccc(CNC(=O)c2c(O)nc3ccccn3c2=O)c1	?	.	i	-2%	-2	23µM*
Cc1cccc(NC(=O)CNC(=O)COc2ccc(C(=O)c3ccc(F)cc3)cc2)c1C	?	-15	6.5µM*	-7%	-2	?
O=C(NCc1cccnc1)/C(=C\c1ccc(-c2ccc(Br)cc2)o1)S(=O)(=O)c1ccccc1	?	-21	?	?	4	7.3µM*
Cc1ccc(SCC(=O)OCC(=O)NCc2ccco2)cc1	-9%	-5	i	-1%	-1	i
CCOC(=O)C1=C(c2ccccc2)NC(SC)=C(C#N)C1c1ccco1 (centres undefined)	?	12	i	-13%[1.84 µM]	3	?
Cc1cccc(NC(c2cccc(Cl)c2)c2ccc3cccnc3c2O)n1 (centres undefined)	?	.	.	-8%	-4	.
O=C(CN1CCc2onc(-c3ccc(-n4cc(COc5ccc([N+](=O)[O-])cc5)nn4)cc3)c2C1=O)N1CCOCC1	.	.	.	.	-1	.
CC1Cc2cc(S(=O)(=O)N(C)c3ccc(Br)cc3)ccc2N1C(=O)C1CC1 (centres undefined)	?	.	i	-3%	-1	i
COC(=O)c1ccccc1NC(=O)CSCC(=O)Nc1ccccc1OC	2%	-6	i	-12%	-2	9.2µM*
COc1cccc(Nc2ccc([N+](=O)[O-])c3nonc23)c1	?	-24	i	18µM*	-15	i
C=Cc1ccc(Cn2c(C)c(C(=O)NCc3ccc4c(c3)OCCO4)sc2=O)cc1	.	.	?	.	4	9.2µM*
N#CC1=C(N)N2C(=C(C#N)C1c1cccc(Br)c1)Nc1ccccc12 (centres undefined)	-27%	9	?	5%	3	5.8µM*
CC(=O)c1ccc(NC(=O)CSc2nc3nn(-c4ccccc4)c(=O)c-3c3n2CCCCC3)cc1	-11%	-5	i	6%	-4	i
O=C(Nc1ccccn1)c1ccc(Cl)c(S(=O)(=O)N2CCc3ccccc32)c1	21µM*	-18	?	-23%	-2	i
Cc1ccc(CCNC(=O)C2CCN(S(=O)(=O)c3ccc4c(c3)NC(=O)C(C)S4)CC2)cc1 (centres undefined)	16µM*	-23	?	-25%	-2	i
O=C(O)c1ccc(C=C(c2nc3ccccc3s2)c2nc3ccccc3s2)cc1	?	6	?	-22%	0	?
O=c1cc(-c2ccccc2)oc2ccc(Cl)cc12	13%	8	i	-1%	-2	21µM*
COc1ccc(C2=NOC(C(=O)N3CCCCCC3)C2)cc1OC (centres undefined)	-5%	-4	i	0%	3	18µM*

Bioassay records deposited in PubChem by National Center for Advancing Translational Sciences (NCATS).
